# Test results reported in the supplement of paper PMC10849652.
# Of roughly 8,800 targets only a part is listed; those with a hit were picked by preference. About 0.5% of all pairs of compound and target were hits. A number with no mark means an inactive call.
# Assays:
# Assay in all cases: log2 fold change, soluble protein after heating vs DMSO (PISA); higher = thermal stabilisation; K562 lysate, 10 uM; active = over 0.2 and 3.5 SD of the protein, either way, in both replicates (recomputed)
# [1] = compound: C#Cc1cccc(Nc2ncnc3cc(OCCOC)c(OCCOC)cc23)c1 [erlotinib]
# Method in brief: (§1)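 Quantification was by TMTpro 16plex LC-MS/MS with equalised channel sums, applied to the supernatant after 21,000xg for 90 min. Samples were crude K562 extract at 1 mg/mL protein in PBS pH 7.4 with 1 mM MgCl2, treated with 10 μM compound for 30 min, heated for 3 min across 48°C-58°C, pooled and brought to 0.5% NP-40 at 4°C. Values are log-two fold changes in thermal stability relative to solvent controls, from duplicates.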
# [2] = compound: C/C(=N\NC(=O)C1=CC(=CC=C1)S(=O)(=O)N2CCOCC2)/C3=C(C=CC(=C3)Cl)O
# Method in brief: as §1
# [3] = compound: C1=CC(=CC=C1C2=NC3=C(N2)C=C(C=C3)C(=O)N)OC4=CC=C(C=C4)Cl
# Method in brief: as §1
# [4] = compound: C1=CC2=C(C=CC(=C2)/C=C\3/C(=O)NC(=NCC4=CC=CS4)S3)N=C1
# Method in brief: as §1
# [5] = compound: C1=CC2=NC=CN=C2C=C1/C=C/3\C(=O)NC(=O)S3
# Method in brief: as §1
# [6] = compound: C1=CC=C(C=C1)C2=NC(=C(N2)C3=CC=NC=C3)C4=CC(=C(C=C4)Cl)O
# Method in brief: as §1
# [7] = compound: C1=CC=C2C(=C1)C3=NNC4=CC=CC(=C43)C2=O
# Method in brief: as §1
# [8] = compound: C1CCN(C1)C(=O)NC2=CC=CC(=C2)NC3=NC=C(C(=N3)NCCC4=CN=CN4)Br
# Method in brief: as §1
# [9] = compound: C1CN(CCC1(CC2=CC=C(C=C2)Cl)N)C3=NC=NC4=C3C=CN4
# Method in brief: as §1
# [10] = compound: C1COCCN1CCN2C3=CC=CC=C3N=C2NC(=O)C4=CC(=CC=C4)[N+](=O)[O-] [IRAK-1-4 Inhibitor I]
# Method in brief: as §1
# Chain of UniProt Q9Y5T5 (Q9Y5T5 whole entry, looked up): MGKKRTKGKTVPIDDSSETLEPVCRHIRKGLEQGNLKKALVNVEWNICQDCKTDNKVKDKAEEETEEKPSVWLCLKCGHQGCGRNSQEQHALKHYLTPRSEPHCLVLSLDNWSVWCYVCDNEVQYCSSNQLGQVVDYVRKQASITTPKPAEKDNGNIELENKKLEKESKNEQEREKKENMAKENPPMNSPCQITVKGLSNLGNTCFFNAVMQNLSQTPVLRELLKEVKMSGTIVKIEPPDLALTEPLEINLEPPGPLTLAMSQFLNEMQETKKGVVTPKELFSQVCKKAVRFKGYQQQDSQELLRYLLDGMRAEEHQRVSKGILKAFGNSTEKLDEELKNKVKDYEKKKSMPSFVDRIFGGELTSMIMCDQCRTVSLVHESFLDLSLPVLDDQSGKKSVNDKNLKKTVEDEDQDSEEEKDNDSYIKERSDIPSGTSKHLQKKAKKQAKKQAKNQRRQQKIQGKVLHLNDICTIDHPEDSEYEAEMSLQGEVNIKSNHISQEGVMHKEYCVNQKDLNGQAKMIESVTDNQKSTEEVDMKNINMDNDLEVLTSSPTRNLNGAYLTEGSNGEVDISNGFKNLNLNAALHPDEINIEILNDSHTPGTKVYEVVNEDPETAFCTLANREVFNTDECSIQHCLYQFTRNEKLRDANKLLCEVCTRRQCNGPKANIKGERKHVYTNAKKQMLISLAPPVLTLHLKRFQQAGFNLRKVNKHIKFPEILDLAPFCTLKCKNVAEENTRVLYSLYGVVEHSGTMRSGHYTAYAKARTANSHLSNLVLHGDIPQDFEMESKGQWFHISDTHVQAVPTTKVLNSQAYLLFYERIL
# Chain of UniProt Q08AM6 (Q08AM6 whole entry, looked up): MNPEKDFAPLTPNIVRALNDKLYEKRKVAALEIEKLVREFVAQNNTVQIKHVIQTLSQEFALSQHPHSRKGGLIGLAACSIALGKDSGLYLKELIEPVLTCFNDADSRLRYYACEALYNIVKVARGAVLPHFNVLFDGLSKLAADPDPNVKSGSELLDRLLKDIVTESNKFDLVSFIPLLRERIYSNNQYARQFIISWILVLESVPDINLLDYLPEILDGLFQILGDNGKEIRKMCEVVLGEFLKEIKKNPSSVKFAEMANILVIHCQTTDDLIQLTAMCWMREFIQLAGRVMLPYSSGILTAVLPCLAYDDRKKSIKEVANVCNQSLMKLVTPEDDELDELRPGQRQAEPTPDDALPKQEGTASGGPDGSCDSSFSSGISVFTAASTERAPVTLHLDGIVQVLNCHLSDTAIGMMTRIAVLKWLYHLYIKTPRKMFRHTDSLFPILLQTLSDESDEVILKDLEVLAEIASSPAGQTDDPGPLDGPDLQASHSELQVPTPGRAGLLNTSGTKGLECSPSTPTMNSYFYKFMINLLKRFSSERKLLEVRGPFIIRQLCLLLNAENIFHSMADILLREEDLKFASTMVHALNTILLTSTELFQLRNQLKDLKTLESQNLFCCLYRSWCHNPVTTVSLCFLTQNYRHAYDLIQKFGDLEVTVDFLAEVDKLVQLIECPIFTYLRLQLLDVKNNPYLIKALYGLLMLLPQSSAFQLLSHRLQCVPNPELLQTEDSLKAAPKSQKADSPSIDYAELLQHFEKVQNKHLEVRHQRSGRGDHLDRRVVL
# Chain of UniProt O75717 (O75717 whole entry, looked up): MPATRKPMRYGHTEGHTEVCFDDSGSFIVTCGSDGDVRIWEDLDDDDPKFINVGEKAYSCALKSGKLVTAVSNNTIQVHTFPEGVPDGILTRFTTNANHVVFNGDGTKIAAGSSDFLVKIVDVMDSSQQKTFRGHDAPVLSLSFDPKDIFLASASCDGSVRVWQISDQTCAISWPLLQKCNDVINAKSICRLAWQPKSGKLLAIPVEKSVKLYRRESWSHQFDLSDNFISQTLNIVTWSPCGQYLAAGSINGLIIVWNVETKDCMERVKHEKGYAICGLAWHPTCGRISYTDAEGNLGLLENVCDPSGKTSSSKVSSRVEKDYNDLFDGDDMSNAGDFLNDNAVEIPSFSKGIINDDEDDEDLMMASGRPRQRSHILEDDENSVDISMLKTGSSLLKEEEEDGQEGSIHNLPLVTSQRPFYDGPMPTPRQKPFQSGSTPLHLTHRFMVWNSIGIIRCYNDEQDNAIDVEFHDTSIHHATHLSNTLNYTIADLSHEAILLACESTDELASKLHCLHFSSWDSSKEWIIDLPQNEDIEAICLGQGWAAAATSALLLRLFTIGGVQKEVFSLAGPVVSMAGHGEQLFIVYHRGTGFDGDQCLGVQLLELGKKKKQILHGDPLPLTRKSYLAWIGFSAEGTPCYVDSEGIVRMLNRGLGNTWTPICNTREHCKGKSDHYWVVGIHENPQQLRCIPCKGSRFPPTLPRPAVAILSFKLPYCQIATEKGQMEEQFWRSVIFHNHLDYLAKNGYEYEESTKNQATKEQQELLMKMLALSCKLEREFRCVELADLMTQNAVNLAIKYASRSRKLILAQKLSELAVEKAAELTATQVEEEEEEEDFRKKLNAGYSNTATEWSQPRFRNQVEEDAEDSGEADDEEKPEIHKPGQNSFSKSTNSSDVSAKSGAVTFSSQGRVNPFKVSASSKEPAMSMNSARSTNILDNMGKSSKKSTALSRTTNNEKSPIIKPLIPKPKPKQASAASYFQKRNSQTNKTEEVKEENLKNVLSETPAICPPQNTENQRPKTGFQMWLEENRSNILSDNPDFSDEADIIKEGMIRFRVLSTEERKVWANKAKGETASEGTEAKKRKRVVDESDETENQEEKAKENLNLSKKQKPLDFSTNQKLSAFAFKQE
# Chain of UniProt P42768 (P42768 whole entry, looked up): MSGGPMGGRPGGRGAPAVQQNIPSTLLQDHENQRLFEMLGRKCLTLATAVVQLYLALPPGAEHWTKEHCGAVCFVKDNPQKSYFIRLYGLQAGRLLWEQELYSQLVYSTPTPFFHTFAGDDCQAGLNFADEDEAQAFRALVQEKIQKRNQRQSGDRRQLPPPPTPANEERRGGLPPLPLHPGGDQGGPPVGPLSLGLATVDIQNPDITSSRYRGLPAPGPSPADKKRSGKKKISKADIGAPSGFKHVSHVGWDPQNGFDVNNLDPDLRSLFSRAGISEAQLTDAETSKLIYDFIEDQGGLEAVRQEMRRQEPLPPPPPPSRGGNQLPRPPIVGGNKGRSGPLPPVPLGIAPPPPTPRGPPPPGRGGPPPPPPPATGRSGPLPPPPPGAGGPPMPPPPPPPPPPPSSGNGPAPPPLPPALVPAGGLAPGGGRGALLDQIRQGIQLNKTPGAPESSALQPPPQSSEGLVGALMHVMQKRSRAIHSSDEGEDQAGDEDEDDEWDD
# Chain of UniProt Q8IX07 (Q8IX07 whole entry, looked up): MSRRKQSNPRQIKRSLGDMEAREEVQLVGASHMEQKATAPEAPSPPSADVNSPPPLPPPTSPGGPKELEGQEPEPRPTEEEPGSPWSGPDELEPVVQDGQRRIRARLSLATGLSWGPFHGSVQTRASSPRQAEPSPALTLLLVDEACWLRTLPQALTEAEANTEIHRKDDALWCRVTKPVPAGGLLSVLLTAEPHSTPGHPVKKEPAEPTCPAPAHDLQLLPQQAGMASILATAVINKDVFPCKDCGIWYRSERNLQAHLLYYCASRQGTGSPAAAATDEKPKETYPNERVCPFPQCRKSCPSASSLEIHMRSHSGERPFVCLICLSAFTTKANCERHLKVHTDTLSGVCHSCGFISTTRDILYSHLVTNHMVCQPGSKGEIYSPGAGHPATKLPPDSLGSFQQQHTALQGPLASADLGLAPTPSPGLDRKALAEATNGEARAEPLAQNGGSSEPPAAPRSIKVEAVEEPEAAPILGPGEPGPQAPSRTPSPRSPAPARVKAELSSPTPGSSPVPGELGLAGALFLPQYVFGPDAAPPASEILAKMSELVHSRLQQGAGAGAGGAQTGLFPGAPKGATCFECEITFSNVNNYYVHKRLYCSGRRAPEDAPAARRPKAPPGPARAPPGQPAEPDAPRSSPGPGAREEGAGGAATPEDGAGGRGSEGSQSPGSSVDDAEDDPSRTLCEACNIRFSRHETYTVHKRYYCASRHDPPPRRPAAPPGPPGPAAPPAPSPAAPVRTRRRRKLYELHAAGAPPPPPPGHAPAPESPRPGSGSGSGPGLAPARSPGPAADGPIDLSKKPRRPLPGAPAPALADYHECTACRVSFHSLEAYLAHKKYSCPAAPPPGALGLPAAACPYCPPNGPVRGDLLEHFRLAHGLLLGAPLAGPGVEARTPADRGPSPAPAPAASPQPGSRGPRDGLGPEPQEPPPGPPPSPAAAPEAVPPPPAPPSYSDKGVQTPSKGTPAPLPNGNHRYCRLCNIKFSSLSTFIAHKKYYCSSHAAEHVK
# Chain of UniProt Q9Y5J1 (Q9Y5J1 whole entry, looked up): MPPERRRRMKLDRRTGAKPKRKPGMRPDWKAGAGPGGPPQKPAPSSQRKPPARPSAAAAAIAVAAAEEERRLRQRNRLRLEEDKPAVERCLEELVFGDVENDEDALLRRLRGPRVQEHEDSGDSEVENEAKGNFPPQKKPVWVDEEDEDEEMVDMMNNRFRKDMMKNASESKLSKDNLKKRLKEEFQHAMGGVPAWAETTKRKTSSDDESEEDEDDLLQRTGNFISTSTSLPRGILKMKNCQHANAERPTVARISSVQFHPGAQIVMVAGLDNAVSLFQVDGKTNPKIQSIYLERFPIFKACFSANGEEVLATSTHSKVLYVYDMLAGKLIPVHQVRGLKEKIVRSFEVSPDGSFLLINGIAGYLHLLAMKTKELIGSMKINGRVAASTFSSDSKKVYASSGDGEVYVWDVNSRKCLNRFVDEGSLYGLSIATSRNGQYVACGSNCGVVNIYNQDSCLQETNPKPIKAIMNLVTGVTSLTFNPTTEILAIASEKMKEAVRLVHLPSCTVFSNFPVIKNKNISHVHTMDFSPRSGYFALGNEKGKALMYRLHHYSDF
# Chain of UniProt Q96NC0 (Q96NC0 whole entry, looked up): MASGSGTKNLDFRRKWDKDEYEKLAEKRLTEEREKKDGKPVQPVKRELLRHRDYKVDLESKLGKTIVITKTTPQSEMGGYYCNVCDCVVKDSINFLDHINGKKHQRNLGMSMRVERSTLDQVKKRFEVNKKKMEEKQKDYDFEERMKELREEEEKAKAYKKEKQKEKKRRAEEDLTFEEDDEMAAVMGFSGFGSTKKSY
Target,log2 fold change [1],log2 fold change [2],log2 fold change [3],log2 fold change [4],log2 fold change [5],log2 fold change [6],log2 fold change [7],log2 fold change [8],log2 fold change [9],log2 fold change [10]
WDR41 (UniProt Q9HAD4),-0.071,-0.044,-0.021,0.015,-0.027,-0.113,0.031,-0.091,0.049,0.029
VAC14 (UniProt Q08AM6),-0.007,0.02,-0.004,0.032,0.024,-0.006,-0.023,0.006,0.015,0.024
WAC (UniProt Q9BTA9),0.027,0.004,0.027,0.092,-0.064,0.008,-0.076,0.051,0.015,-0.006
USP16 (UniProt Q9Y5T5),-0.002,-0.01,-0.01,-0.002,0.011,0.036,-0.016,-0.028,-0.005,-0.033
ZMAT2 (UniProt Q96NC0),0.025,-0.037,0.025,-0.023,-0.026,0.023,0.055,-0.007,-0.048,0.066
XPO1 (UniProt O14980),0.021,0.025,-0.015,0.017,0.026,-0.031,-0.045,-0.005,0.033,0.016
ZNF346 (UniProt Q9UL40),-0.057,,-0.009,,-0.035,-0.014,,0.016,-0.002,0.015
WIPI1 (UniProt Q5MNZ9),-0.025,,-0.006,,-0.016,-0.027,,0.035,-0.013,-0.007
WDHD1 (UniProt O75717),0.013,0.025,-0.004,0.019,0.002,0.006,-0.005,0,0.025,-0.017
UTRN isoform 2 (UniProt P46939),-0.222,,0.247,,-0.072,,,0.135,0.171,
ZFPM1 (UniProt Q8IX07),0.015,0.039,0.047,-0.041,0.005,-0.01,0.021,0.031,-0.01,0.077
UNKL (UniProt E9PDK2),,-0.088,,0.166,0.061,,-0.122,0.155,0.156,
VASN (UniProt Q6EMK4),-0.644 (active),,0.071,,,-0.191,,-0.277,-0.01,0.222
WSB1 (UniProt Q9Y6I7),,,,,,0.037,,,,-0.093
ZYG11A (UniProt Q6WRX3),-0.125,,-0.059,,-0.061,-0.04,,,,-0.004
UTP18 (UniProt Q9Y5J1),0.055,0.072,0.051,-0.056,0.129,0.038,-0.068,-0.122,0.107,-0.031
VARS (UniProt P26640),0.031,0.035,-0.031,0.007,0.03,0.019,-0.035,0.021,-0.002,0.011
VASP (UniProt P50552),0.001,-0.028,0.017,-0.006,-0.035,-0.003,-0.02,-0.006,0.035,0.014

Target,log2 fold change [1],log2 fold change [2],log2 fold change [3],log2 fold change [4],log2 fold change [5],log2 fold change [6],log2 fold change [7],log2 fold change [8],log2 fold change [9],log2 fold change [10]
ZSCAN21 (UniProt Q9Y5A6),,,,,,,,-0.022,0.037,
ZDHHC17 (UniProt Q8IUH5),,0.197,,0.011,,-0.082,-0.247,-0.066,-0.027,0.205
ZC3H13 (UniProt Q5T200),0.081,0.003,0.034,-0.027,-0.071,0.075,-0.045,-0.016,-0.043,0.007
VPS72 (UniProt Q15906),0.056,-0.036,0.046,-0.057,,-0.04,0.052,0.024,0.059,-0.008
WAS (UniProt P42768),0.023,,0.074,,-0.149,,,0.007,0.026,
WAC isoform 5 (UniProt Q9BTA9),-0.01,,-0.156,,,0.062,,,,0.018
ZC3H11A (UniProt O75152),0.021,-0.048,-0.027,0.004,-0.048,0.029,-0.02,-0.011,-0.003,-0.012
ZNF845 (UniProt Q96IR2),-0.033,-0.145,0.102,0.02,-0.09,0.047,-0.123,,,-0.044
YTHDF3 (UniProt Q7Z739),-0.009,-0.003,-0.035,-0.029,0.089,-0.183,0.003,-0.04,0.036,0.12
ZBTB40 (UniProt Q9NUA8),-0.044,-0.019,-0.014,-0.075,,-0.045,-0.017,,,-0.048
ZFYVE19 isoform 3 (UniProt Q96K21),,,,,0.038,,,,,
ZNF281 (UniProt Q9Y2X9),-0.191,,-0.106,,,0.006,,,,0.069
ULK3 isoform 4 (UniProt Q6PHR2),0.156,0.149,-0.008,-0.151,-0.053,,0.177,0.179,0.01,
ZKSCAN8 (UniProt Q15776),-0.005,-0.418,-0.148,0.004,,-0.001,-0.04,0.031,0.006,0.077
UNC13A (UniProt Q9UPW8),0.069,,0.039,,,,,,,
WRNIP1 (UniProt Q96S55),0.019,-0.128,-0.014,-0.024,-0.005,0.003,-0.064,0.028,0.023,-0.05
URGCP (UniProt Q8TCY9),,-0.024,,-0.075,-0.01,-0.038,0.051,,,0.022
